Results taken from PubChem BioAssay (NCI).
Compounds without any hit were thinned out: in the full panel of roughly 83,000, 20% have a hit.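 Note: values are percent growth. 100 is the growth of untreated cells, values between 100 and 0 indicate rising inhibition; between -100 and 0 indicates cell death.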 Active and inactive are the calls of the source. Rule for the calls: active = growth percent below 10; inactive = the rest.

Assays:
Assay in all cases: NCI-60 one-dose screen, 48 h (100 = growth as untreated, 0 = no growth, -100 = all killed)
Conditions in all cases: 10 µM unless noted
SR leukemia = test system: SR leukemia
RPMI-8226 leukemia = test system: RPMI-8226 leukemia
OVCAR-8 ovarian = test system: OVCAR-8 ovarian
OVCAR-5 ovarian = test system: OVCAR-5 ovarian
OVCAR-4 ovarian = test system: OVCAR-4 ovarian
SK-OV-3 ovarian = test system: SK-OV-3 ovarian
IGROV1 ovarian = test system: IGROV1 ovarian
OVCAR-3 ovarian = test system: OVCAR-3 ovarian
HS 578T breast = test system: HS 578T breast
NCI/ADR-RES ovarian = test system: NCI/ADR-RES ovarian
T-47D breast = test system: T-47D breast
BT-549 breast = test system: BT-549 breast
MDA-MB-435 melanoma = test system: MDA-MB-435 melanoma
SW-620 colon = test system: SW-620 colon
MCF7 breast = test system: MCF7 breast
HCT-116 colon = test system: HCT-116 colon
HCC-2998 colon = test system: HCC-2998 colon
KM12 colon = test system: KM12 colon

Row | Structure (SMILES) | growth (SR leukemia) | growth (RPMI-8226 leukemia) | growth (OVCAR-8 ovarian) | growth (OVCAR-5 ovarian) | growth (OVCAR-4 ovarian) | growth (SK-OV-3 ovarian) | growth (IGROV1 ovarian) | growth (OVCAR-3 ovarian) | growth (HS 578T breast) | growth (NCI/ADR-RES ovarian) | growth (T-47D breast) | growth (BT-549 breast) | growth (MDA-MB-435 melanoma) | growth (SW-620 colon) | growth (MCF7 breast) | growth (HCT-116 colon) | growth (HCC-2998 colon) | growth (KM12 colon)
1 | Nc1ccccc1NC(=O)c1ccc(NC(=O)C/C=C/c2cccnc2)cn1 | 28.2% (inactive) | -12% (active) | 21.5% (inactive) | 26% (inactive) | 32.9% (inactive) | 29.4% (inactive) | 16.7% (inactive) | 22.7% (inactive) | 24.6% (inactive) | 19% (inactive) | 8.26% (active) | 3.27% (active) | 19% (inactive) | 14.5% (inactive) | 5.84% (active) | 4.69% (active) | 9.51% (active) | 26.2% (inactive)
2 | CCOC(=O)C(=O)/C(=C\c1ccc(Cl)cc1)C(=O)N1C(=S)NC(=O)C1CC(C)C (stereo not given) | 105% (inactive) | 93.2% (inactive) | 103% (inactive) | 98.6% (inactive) | 98.2% (inactive) | 108% (inactive) | 95.2% (inactive) | 111% (inactive) | 106% (inactive) | 101% (inactive) | 98.2% (inactive) | 108% (inactive) | 98.6% (inactive) | 104% (inactive) | 92% (inactive) | 99.3% (inactive) | 101% (inactive) | 98.8% (inactive)
3 | CCC1=Cc2cc(OC)ccc2OC12C=Cc1cc(OC)ccc1O2 (stereo not given) | 15.8% (inactive) | 19.5% (inactive) | 41.3% (inactive) | 29.3% (inactive) | 56.8% (inactive) | 24% (inactive) | 30.1% (inactive) | 16% (inactive) | 15.3% (inactive) | 11.7% (inactive) | 52.8% (inactive) | 75.3% (inactive) | -28.5% (active) | 28.3% (inactive) | 15.3% (inactive) | 14.2% (inactive) | 22.9% (inactive) | 19.3% (inactive)
4 | COc1cc(OC)c(/C=C/S(=O)(=O)Cc2ccc(OC)c(NCC(=O)NO)c2)c(OC)c1 | 12.2% (inactive) | 20.2% (inactive) | 8.29% (active) | 33.6% (inactive) | 45.3% (inactive) | 37.3% (inactive) | 9.44% (active) | 2.98% (active) | 17% (inactive) | 7.63% (active) | 74.3% (inactive) | 11.6% (inactive) | -8.04% (active) | 28.3% (inactive) | 11% (inactive) | 3.2% (active) | 14.2% (inactive) | 4.53% (active)
5 | Brc1ccccc1/C=N/Nc1nc(N/N=C/c2ccccc2Br)nc(N2CCOCC2)n1 | 63.9% (inactive) | 65% (inactive) | 96.6% (inactive) | 111% (inactive) | 96.2% (inactive) | 114% (inactive) | 89.7% (inactive) | 85.2% (inactive) | 114% (inactive) | 91.5% (inactive) | 79% (inactive) | 107% (inactive) | 97.7% (inactive) | 96.7% (inactive) | 85.2% (inactive) | 97.5% (inactive) | 70.9% (inactive) | 89.1% (inactive)
6 | COc1ccc(/C=N/NC(=O)c2cn(C3CC3)c3c(OC)c(N4CC5CCCNC5C4)c(F)cc3c2=O)cc1 (stereo not given) | -3.21% (active) | 64.2% (inactive) | 94.8% (inactive) | 97.5% (inactive) | 87.9% (inactive) | 102% (inactive) | 75.3% (inactive) | 83.1% (inactive) | 99.1% (inactive) | 91% (inactive) | 85.9% (inactive) | 112% (inactive) | 100% (inactive) | 92.1% (inactive) | 70.8% (inactive) | 53.6% (inactive) | 95.4% (inactive) | 99.7% (inactive)
7 | O=C(Cn1cc[n+](CC(=O)c2ccc(-c3ccccc3)cc2)c1)Nc1cccc2cccnc12 | 53.9% (inactive) | 33.5% (inactive) | 76.6% (inactive) | 90.6% (inactive) | 32.9% (inactive) | 80% (inactive) | 27.3% (inactive) | 50.1% (inactive) | 75.8% (inactive) | 97.9% (inactive) | 40.4% (inactive) | 57.4% (inactive) | 79.3% (inactive) | 85% (inactive) | 51.4% (inactive) | 72.4% (inactive) | 51.7% (inactive) | 31.6% (inactive)
8 | Cc1nn(-c2ccccc2)c2ncnc(N/N=C/c3ccccc3)c12 | 98.1% (inactive) | 105% (inactive) | 96.7% (inactive) | 97.5% (inactive) | 80.4% (inactive) | 102% (inactive) | 81.9% (inactive) | 83.5% (inactive) | 103% (inactive) | 93% (inactive) | 75% (inactive) | 97.4% (inactive) | 96.9% (inactive) | 107% (inactive) | 80.4% (inactive) | 98.1% (inactive) | 115% (inactive) | 80.9% (inactive)
9 | COc1ccc(/C=C(/C)c2ccc3ccc(OC)cc3[o+]2)c(O)c1 | 14.9% (inactive) | 58.4% (inactive) | 80.5% (inactive) | 98.5% (inactive) | 84.5% (inactive) | 98.6% (inactive) | 58% (inactive) | 35.1% (inactive) | 98.7% (inactive) | 45.3% (inactive) | 69.7% (inactive) | 87.9% (inactive) | 38% (inactive) | 30.1% (inactive) | 30.7% (inactive) | 50.7% (inactive) | 114% (inactive) | 71.6% (inactive)
10 | COc1cc2nc(Cl)nc(Nc3cccc(C4=Nc5c(N)nc(N)nc5NC(c5ccc(Cl)cc5)C4)c3)c2cc1OC (stereo not given) | -8.05% (active) | -18.9% (active) | 29.1% (inactive) | 114% (inactive) | 101% (inactive) | 124% (inactive) | 87.9% (inactive) | 62.6% (inactive) | 88.6% (inactive) | 80.1% (inactive) | 81.7% (inactive) | 85.2% (inactive) | 6.34% (active) | 11.2% (inactive) | 13% (inactive) | -44.8% (active) | 4.35% (active) | 14.1% (inactive)
11 | COc1ccc(NCc2cn(-c3ccc(C(=O)O)cc3)nc2-c2cc(C(F)(F)F)cc(C(F)(F)F)c2)cc1 | 112% (inactive) | 67.2% (inactive) | 109% (inactive) | 104% (inactive) | 100% (inactive) | 99.6% (inactive) | 108% (inactive) | 101% (inactive) | 81.5% (inactive) | 96.8% (inactive) | 76.6% (inactive) | 110% (inactive) | 101% (inactive) | 102% (inactive) | 90.9% (inactive) | 95.2% (inactive) | 104% (inactive) | 99.8% (inactive)
12 | CCC(CC)N1C(=O)/C(=c2\sc3n(c2=O)NC2C(N=3)N(CC)C(=O)N2CC)c2ccccc21 (stereo not given) | 54.5% (inactive) | 64.7% (inactive) | 81.6% (inactive) | 57.3% (inactive) | 63.6% (inactive) | 95.7% (inactive) | 44.7% (inactive) | 31.5% (inactive) | 73.1% (inactive) | 26.3% (inactive) | 86.1% (inactive) | 102% (inactive) | 9.51% (active) | 48.2% (inactive) | 35.8% (inactive) | 27.9% (inactive) | 65.9% (inactive) | 11.2% (inactive)
13 | O=C(CSc1nnc(-c2ccc(Cl)cc2)n1-c1ccccc1)Nc1cccc(Cl)c1 | 21.4% (inactive) | 34.5% (inactive) | 62.4% (inactive) | 71.7% (inactive) | -5.99% (active) | 126% (inactive) | 46.7% (inactive) | 82% (inactive) | 54.4% (inactive) | 50.4% (inactive) | 48.2% (inactive) | 61.6% (inactive) | 72.9% (inactive) | 49.8% (inactive) | 65.1% (inactive) | 12.8% (inactive) | 83.8% (inactive) | 71.9% (inactive)
14 | CCCCCc1ccc(S(=O)(=O)Nc2cccc(-c3csc(NCCN4CCN(C)CC4)n3)c2)cc1 | -6.54% (active) | -21.4% (active) | 94.2% (inactive) | 94.1% (inactive) | 84.5% (inactive) | 92.4% (inactive) | 79.9% (inactive) | 68.1% (inactive) | 87% (inactive) | 85.7% (inactive) | 80.1% (inactive) | 95.1% (inactive) | 29.7% (inactive) | 2.57% (active) | 15.5% (inactive) | 4.07% (active) | -6.69% (active) | 77.7% (inactive)
15 | Cc1ccc(CSc2nc(-c3ccc(Cl)cc3)c(C#N)c(N3CCNCC3)n2)cc1 | -10.6% (active) | 69.4% (inactive) | 92% (inactive) | 99.7% (inactive) | 89.3% (inactive) | 117% (inactive) | 66.8% (inactive) | 82.9% (inactive) | 80.1% (inactive) | 94.5% (inactive) | 88.8% (inactive) | 91% (inactive) | 81.2% (inactive) | 83% (inactive) | 58.5% (inactive) | 66.9% (inactive) | 87.2% (inactive) | 84.7% (inactive)
